Screens (PubChem BioAssay)
Rows were chosen to be rich in hits. Some 0.93% of all compounds tested hit in one or more screens of this group.
RPL19A-GFP yeast: modulators of TOR pathway RPL19A-GFP in S. cerevisiae; S. cerevisiae RPL19A-GFP strain, flow cytometry, 3 h; stronger effect = lower value; percent response vs DMSO, % at 10 µM; actives 0.3% (n = 330,000); AID 2025;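 active means percent response vs DMSO below 50%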;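 further: median channel GFP fluorescence of the barcoded RPL19A-GFP strain; ratio of sample median GFP to plate DMSO average so 100% = DMSO; lower means less RPL19A-GFP as with rapamycin TOR inhibition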
CIT2-GFP yeast: alters CIT2-GFP fluorescence in TOR pathway yeast screen; S. cerevisiae CIT2-GFP strain, flow cytometry, 3 h; 100 means same as DMSO wells; actives 0.065% (n = 320,000); GFP response vs DMSO, % at 10 µM;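 active means GFP response relative to DMSO above a set limit, near the screen mean plus 3 SD, cut at about 150% in these data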;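 further: ratio of well median GFP fluorescence to mean of DMSO wells on the plate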
LAP4 TOR yeast: alters LAP4-GFP fluorescence in TOR pathway yeast screen; S. cerevisiae LAP4-GFP multiplex, flow cytometry GFP, 3 h; median GFP as percent of DMSO wells; GFP response vs DMSO, % at 10 µM; actives 0.34% (n = 320,000);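 active means GFP response vs DMSO above a set limit, about the screen mean plus 3 SD, cut at about 150% in these data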
MEP2-GFP yeast: modulators of TOR pathway MEP2-GFP in S. cerevisiae. S. cerevisiae MEP2-GFP strain, flow cytometry GFP, 3 h; 100% = DMSO control level. GFP response vs DMSO, % at 10 µM. actives 0.51% (n = 330,000);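 active means GFP response versus DMSO above a set limit, roughly screen mean plus 3 SD, cut at about 180% in these data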;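 further: median GFP fluorescence of the barcode-gated MEP2-GFP cells per well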
AGP1-GFP MLPCN: modulators of TOR pathway AGP1-GFP in S. cerevisiae. S. cerevisiae AGP1-GFP multiplex flow cytometry, 3 h; GFP as percent of DMSO wells. GFP response vs DMSO, % at 10 µM. actives 0.02% (n = 320,000);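 active means GFP response relative to DMSO above a set limit, near screen average plus 3 SD, cut at about 150% in these data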;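 further: median GFP channel fluorescence of the gated AGP1 strain per well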
LAP4-GFP pick2: reconfirmed LAP4-GFP TOR pathway modulator in yeast; shares compounds with LAP4 TOR yeast; AID 2621; S. cerevisiae LAP4-GFP strain, flow cytometry GFP, 3 h; actives 20% (n = 590); GFP response vs DMSO, % at 10 µM;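 active means GFP signal as percent of the solvent control above about 150%, meaning raised reporter expression, limit read from the data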;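 further: ratio of well median GFP fluorescence to plate DMSO mean so 100% = DMSO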
MEP2-GFP pick2: yeast MEP2-GFP modulation, second cherry pick; shares compounds with LAP4 TOR yeast; S. cerevisiae MEP2-GFP strain, flow cytometry GFP, 3 h; GFP response vs DMSO, % at 10 µM; actives 10% (n = 590);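 active means GFP signal above 150% of the solvent control wells, that is a rise of more than half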;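 further: median channel GFP fluorescence of all gated yeast cells per well; ratio of median GFP to plate DMSO average so 100% = DMSO level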
RPL19A-GFP pick2: second confirmation of modulators of TOR reporter RPL19A-GFP in yeast. shares compounds with LAP4 TOR yeast. S. cerevisiae RPL19A-GFP strain, flow cytometry GFP, 3 h; stronger effect = lower value; 100% means same as DMSO wells. GFP response vs DMSO, % at 10 µM. actives 3% (n = 590). AID 2623;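 active means under 65% GFP response relative to DMSO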;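 further: median GFP channel fluorescence per well over the all cells gate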
CIT2-GFP pick2: reconfirmed modulator of CIT2-GFP TOR reporter in yeast | shares compounds with LAP4 TOR yeast | AID 2624 | GFP response vs DMSO, % at 10 µM | S. cerevisiae CIT2-GFP strain, flow cytometry GFP, 3 h; DMSO control wells read 100% | actives 8% (n = 590);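 active means GFP response vs DMSO above about 150%, limit read from the data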;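 further: median green fluorescence per well over all gated yeast cells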
AGP1-GFP pick2: second confirmation of modulators of TOR reporter AGP1-GFP in yeast. S. cerevisiae AGP1-GFP strain, flow cytometry GFP, 3 h. percent response vs DMSO, % at 10 µM. shares compounds with LAP4 TOR yeast. AID 2643. 590 tested, under 10 active;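 active means over 150 percent of DMSO response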;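 further: median GFP channel fluorescence over all cells without mother daughter split; sample median GFP divided by mean DMSO control so 100% equals DMSO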
s288c autofluor: compound is autofluorescent in yeast s288c cells. shares compounds with LAP4 TOR yeast. S. cerevisiae s288c, 520 nm autofluorescence, flow cytometry, 3 h; stronger effect = higher value; zero means same as solvent-only cells. fluorescence change (kMESF span) at 33 µM. 610 tested, under 10 active. AID 2757;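 active means fluorescence span over the dose series, or activity score, above about 33, limit read from the data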
Yeast autofl DR: TOR screen hit shows autofluorescence in yeast s288c; shares compounds with LAP4 TOR yeast; S. cerevisiae s288c parental, compound autofluorescence, flow cytometry, 3 h; fluorescence change (span) at 33 µM; 110 tested, under 10 active;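 active means fluorescence change span, or the activity score built from it, above 25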
TORC1 bypass gr: wildtype yeast growth loss with TORC1 bypass cells unaffected | 120 tested, under 10 active | AID 504456 | growth rating (0-3) at 30 µM | S. cerevisiae BY4741 spot growth rating, 48-72 h; stronger effect = lower value | shares compounds with LAP4 TOR yeast;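 active means growth rating at most 1 for wild type yeast while the TORC1 bypass strain still grows fully, rated 3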
* hit, by the source's call; nt = no result given.

SMILES	RPL19A-GFP yeast	CIT2-GFP yeast	LAP4 TOR yeast	MEP2-GFP yeast	AGP1-GFP MLPCN	Yeast autofl DR	TORC1 bypass gr	others
COCCNc1ccc([N+](=O)[O-])cc1C(=O)NC1CCCc2ccccc21 (stereo not drawn)	96.9	93.2	85.7	89.9	91.7	nt	nt
CCOC(=O)c1ccc(NC(=O)Nc2ncccc2C)cc1	110.7	81.3	99.4	100.8	93.5	nt	nt
Cc1nc(SC(C)C(=O)Nc2c(C)n(C)n(-c3ccccc3)c2=O)nc(C)c1C (stereo not drawn)	92.9	85.8	90.9	96.7	93.0	nt	nt
O=C(COc1c(Br)cc(Br)c2cccnc12)N1CCCCC1	98.0	95.9	122.9	119.6	96.5	nt	nt
Cc1cccc(NC(=O)[C@@H]2CCCN2C(=O)OC(C)(C)C)c1	103.9	111.4	109.0	101.7	102.5	nt	nt
CC(Oc1ccc(Br)cc1)C(=O)Nc1nc(-c2ccccn2)cs1 (stereo not drawn)	101.1	96.3	168.2*	98.0	72.4	0.29	3	s288c autofluor=1.11
CC1CCN(S(=O)(=O)N2CCCC(C(=O)NCc3ccc(F)cc3)C2)CC1 (stereo not drawn)	63.2	101.2	90.9	147.1	17.8	nt	nt	LAP4-GFP pick2=101.2;MEP2-GFP pick2=101.3;RPL19A-GFP pick2=98.0;CIT2-GFP pick2=105.7;AGP1-GFP pick2=99.8
Cc1ccc(S(=O)(=O)N(C)CC(=O)NCCCn2ccnc2)cc1	98.9	105.2	108.1	95.5	99.8	nt	nt
COc1cccc(CN2CC(C(=O)N(C)C3CCOCC3)CCC2=O)c1 (stereo not drawn)	96.9	99.8	95.3	94.9	98.5	nt	nt
Cc1ccccc1C(=O)/C=C1/SCC(=O)N1C	100.4	99.3	106.7	99.8	103.5	nt	nt
CS/C(=N\S(=O)(=O)c1ccc(Cl)cc1)c1ccccc1	96.9	90.6	100.4	97.2	91.1	nt	nt
C/C=C/C1=CC(=O)C[C@H](c2ccc(Cl)cc2)C1	102.0	101.5	112.2	100.0	101.6	nt	nt
O=C(O)c1cccc(CN2C(=O)S/C(=C/c3cccc([N+](=O)[O-])c3)C2=O)c1	53.1	81.5	102.5	155.5	22.4	nt	nt	LAP4-GFP pick2=98.1;MEP2-GFP pick2=99.8;RPL19A-GFP pick2=102.8;CIT2-GFP pick2=102.9;AGP1-GFP pick2=98.8
Oc1ccc(CNc2ccccc2)c2cccnc12	94.5	102.0	78.2	105.3	98.8	nt	nt	LAP4-GFP pick2=103.2;MEP2-GFP pick2=124.0;RPL19A-GFP pick2=105.3;CIT2-GFP pick2=121.0;AGP1-GFP pick2=102.7;s288c autofluor=0.4
N#Cc1ccccc1OCC(=O)Nc1nnc(C2CC2)s1	92.5	95.8	92.1	91.0	91.6	nt	nt
C=CCCCCCCCCC(=O)Nc1ncccn1	97.8	76.8	107.6	98.7	92.0	nt	nt
CCN(c1ccccc1)S(=O)(=O)c1ccc(OC)c(NC(=O)c2cccs2)c1	97.5	93.4	100.2	93.0	99.5	nt	nt
O=C(/C=C/c1ccccc1)c1cc(Br)ccc(=O)c1O	92.5	87.9	117.6	84.7	79.9	nt	nt	LAP4-GFP pick2=145.3;MEP2-GFP pick2=153.7*;RPL19A-GFP pick2=72.3;CIT2-GFP pick2=162.7*;AGP1-GFP pick2=86.8;s288c autofluor=23.4
Cc1cc(C(=O)Nc2nc(-c3ccccn3)cs2)ccc1[N+](=O)[O-]	100.7	97.9	160.3*	100.2	98.4	0.08	3	s288c autofluor=1.31
c1ccc(-c2cccc(-c3ccccn3)n2)nc1	89.1	128.3	318.6*	111.6	78.2	0	3	s288c autofluor=0.61
CC(C)Cc1ccc(CN2CCCC(NC(=O)CSc3nncn3C)C2)cc1 (stereo not drawn)	92.4	117.8	96.1	108.2	104.0	nt	nt
CN1CCN(S(=O)(=O)c2cccc3nsnc23)CC1	92.6	95.2	85.0	94.2	90.8	nt	nt
Cc1cc(C(=O)Nc2ccc3c(c2)OCCO3)ccc1[N+](=O)[O-]	103.4	101.9	90.1	105.6	98.1	nt	nt
COc1ccc([C@@]2(C(C)C)ON(c3ccccc3C(F)(F)F)C2=O)cc1	96.2	103.7	105.8	92.8	97.0	nt	nt	LAP4-GFP pick2=118.3;MEP2-GFP pick2=106.5;RPL19A-GFP pick2=103.6;CIT2-GFP pick2=106.3;AGP1-GFP pick2=97.2;s288c autofluor=-0.2
CNC(=O)c1c(O)c2cccc3c2n(c1=O)CCC3	101.4	91.7	89.4	96.2	87.7	nt	nt
SMILES	RPL19A-GFP yeast	CIT2-GFP yeast	LAP4 TOR yeast	MEP2-GFP yeast	AGP1-GFP MLPCN	Yeast autofl DR	TORC1 bypass gr	others
O=C(NCc1ccccc1Cl)c1ccc(CS(=O)Cc2ccc(Cl)cc2)o1 (stereo not drawn)	106.1	103.0	110.2	104.9	107.4	nt	nt
COc1ccc(OCC(=O)NNC(=S)NC(=O)C2CC2)cc1	110.0	92.4	102.1	107.0	99.4	nt	nt
CC1(C2CC2)NC(=O)N(CC(=O)Nc2ccc(C(F)(F)F)cc2)C1=O (stereo not drawn)	96.0	98.4	100.8	102.0	102.9	nt	nt
COc1ccc(C2=NN(CC(=O)Nc3cc(C)ccc3C)C(=O)CC2)cc1	98.7	89.4	106.6	95.8	100.5	nt	nt
CC(=O)c1ccc(N2CCN(C(=O)c3ccc(Br)cc3)CC2)c(F)c1	103.4	89.7	161.7*	110.0	121.2	0.52	3	s288c autofluor=1.92
CCNC(=S)NNC(=O)Cn1c(=O)c2c(ncn2CCOC)n(Cc2ccccc2)c1=O	85.5	81.4	179.1*	220.9*	97.2	nt	nt	LAP4-GFP pick2=99.0;MEP2-GFP pick2=108.2;RPL19A-GFP pick2=100.9;CIT2-GFP pick2=101.8;AGP1-GFP pick2=100.5
CCn1c(=N)n(CC(=O)c2ccc(Cl)c(Cl)c2)c2ccccc21	101.2	97.5	102.4	118.0	94.5	nt	nt
Cc1c(C)n(Cc2ccccc2)c2ncnc(Cl)c12	103.9	98.7	110.5	105.1	101.0	nt	nt
CC1CN(S(=O)(=O)c2cccc(C(=O)NCc3ccccn3)c2)CC(C)O1 (stereo not drawn)	89.5	90.2	91.2	93.2	91.8	nt	nt
